# Data as given in PubChem BioAssay AID493168 (National Center for Advancing Translational Sciences (NCATS), 2011).
# Results filed as inconclusive are left out. Values without a mark were called inactive. Active and inactive are the calls of the source. The call rests on the fitted dose curve; in most records, active means well fitted inhibition curve with a large enough effect; inconclusive means small, poorly fitted or top-dose-only effect, or effect the other way; inactive means flat fitted curve, though single readings scatter.
# Target: Ubiquitin carboxyl-terminal hydrolase 2 (Homo sapiens) (UniProt O75604)
# Sequence (O75604 whole entry, looked up): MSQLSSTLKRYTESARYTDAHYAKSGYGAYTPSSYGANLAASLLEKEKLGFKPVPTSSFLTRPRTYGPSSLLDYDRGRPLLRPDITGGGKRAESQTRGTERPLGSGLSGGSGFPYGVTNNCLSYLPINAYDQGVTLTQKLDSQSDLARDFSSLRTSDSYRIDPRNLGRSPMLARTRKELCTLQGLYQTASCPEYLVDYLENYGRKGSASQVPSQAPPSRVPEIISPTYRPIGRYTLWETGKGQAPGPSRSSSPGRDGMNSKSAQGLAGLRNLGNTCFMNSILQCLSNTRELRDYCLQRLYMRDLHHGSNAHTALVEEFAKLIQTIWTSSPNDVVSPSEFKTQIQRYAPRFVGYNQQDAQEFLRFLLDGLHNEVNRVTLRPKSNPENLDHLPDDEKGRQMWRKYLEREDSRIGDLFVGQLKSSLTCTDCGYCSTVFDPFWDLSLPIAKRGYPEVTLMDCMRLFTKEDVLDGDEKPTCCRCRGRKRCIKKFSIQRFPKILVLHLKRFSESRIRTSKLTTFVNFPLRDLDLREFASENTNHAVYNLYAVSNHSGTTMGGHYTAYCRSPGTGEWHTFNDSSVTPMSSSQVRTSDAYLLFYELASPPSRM
# Test: Confirmation Assay for Inhibitors of Ubiquitin-specific Protease USP2a Using CHOP2 as the Reporter; further: nearly all actives have a fitted effect of over 55% in size;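 on activity change, negative = inhibition: plate controls were DMSO wells for no effect and full inhibition by NEM control for full effect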
# Settings: USP2 core, Ub-CHOP2 coupled reporter fluorescence; series mostly up to 38.3 µM; activity change, negative = inhibition: at the top concentration
# Outline: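 Ub-CHOP2 cleavage coupled to reporter activation was read by fluorescence after 60 min at RT, with 25 nM final Ub-CHOP2 and substrate. Enzyme (10 nM final USP2 core) first sat 30 min with compound; data were normalized to NEM and fitted to concentration-response curves.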
# Potency means the concentration at half of the fitted maximal effect.
Structure (SMILES),"activity change, negative = inhibition [%]",Potency
O=C(Nc1ccc2c(c1)OCO2)NC1(C(F)(F)F)Oc2ccccc2O1,0.65,
CCCn1c(N2CCN(Cc3cccc(C)c3)CC2)nc2c1c(=O)[nH]c(=O)n2C,-0.381,
O=C(NCCN1C(=O)CSC1=O)C1CC(=O)N(c2ccccc2)C1 (centres undefined),3.9,
Cc1cc(C(=O)NCc2ccco2)on1,0.731,
CC(C(=O)Nc1ccc(C(=O)O)c(O)c1)N1C(=O)/C(=C\c2ccco2)SC1=S (centres undefined),,16.5 µM (active)
CCC(CO)Nc1nc(CN2CCCCC2)nc2scc(-c3ccccc3)c12 (centres undefined),-0.544,
O=C(NN1C(=O)/C(=C/C=C/c2ccco2)SC1=S)c1ccncc1,,13.1 µM (active)
Cc1c(C(=O)Nc2ccc3c4c(cccc24)CC3)cccc1[N+](=O)[O-],1.37,
Cc1cc(Cl)ccc1NC(=S)NCCCN1CCCC1=O,-2.55,
Cc1ccc(Nc2cc(C)nc(NCc3ccccc3)n2)cc1,-2.23,
Cc1cccc(-c2nnc3n2N=C(c2ccc(Br)cc2)CS3)c1,4.34,
N#CCC(=O)Nc1ccc(C(=O)OCC(=O)NCc2ccc3c(c2)OCO3)cc1,-14,
COc1ccc(C2CC(=O)N3CN(c4ccccc4F)CSC3=C2C#N)cc1OC (centres undefined),-2.34,
NC1=NC(=O)/C(=C/c2cccc(-c3ccc(S(N)(=O)=O)cc3)c2)S1,,9.27 µM (active)
O=C(Nc1ccc(N2CCCC2)cc1)c1cccc(-c2cc3ccccc3oc2=O)c1,-0.397,
CCC(C(=O)Nc1nnc(-c2ccco2)s1)c1ccccc1 (centres undefined),2.92,
O=C(CNC(=O)C1CCCCC1)NC1=NCCS1,-0.749,
COC(=O)c1ccc(CSc2ncnc3ccccc23)o1,1.14,
CCN(CC)c1ccc2nc3ccccc3[n+](CC)c2c1,-10.3,
CCc1c(O)nc(SCC(=O)Nc2ccccc2OC)[nH]c1=O,3.26,

Structure (SMILES),"activity change, negative = inhibition [%]",Potency
O=C(N/C(=C/c1cccnc1)C(=O)N1CCOCC1)c1ccco1,4.27,
Cc1ccccc1OCCn1nc(C(=O)O)c2ccccc2c1=O,0.884,
COc1cc(OC)cc(-c2c(C#Cc3ccsc3)c3cc(-c4ccc(OC)c(F)c4)ccc3n2C)c1,4.92,
COc1ccc(Cc2nnc(NC(=O)Cc3cccs3)s2)cc1,,11.7 µM (active)
Cc1c(O)c(CN2CCCC2)cc2c3c(c(=O)oc12)CCC3,-1.61,
O=C1COc2ccc(C(=O)COC(=O)/C=C/c3ccc(Br)o3)cc2N1,,9.27 µM (active)
CCOC(=O)Nc1ccc(S(=O)(=O)Nc2cc(C)nc(C)n2)cc1,1.06,
Cc1c(N=C/C=C2\N(C)c3ccccc3C2(C)C)c(=O)n(-c2ccccc2)n1C,-1.52,
Cc1cc(N2CCOCC2)nc(SCC(=O)c2ccc(Cl)cc2)n1,5.19,
Cc1nc2n(n1)CC(O)CS2 (centres undefined),4.62,
S=c1[nH]nc(-c2cc(-c3ccco3)[nH]n2)n1-c1cccc2ccccc12,-3.18,
CC(C)CC(=O)Nc1cccc(-c2nc3ccccc3o2)c1,-1.67,
Cc1ccc(NC(=O)c2onc(C)c2Cl)cc1,-4.53,
N#CNC(=Nc1cccc(F)c1)SCc1cccc(F)c1,-0.652,
O=C(Nc1cccc(Cl)c1)Nc1nnc(CC2=CCCCC2)s1,1.35,
Cc1ccc(S(=O)(=O)Cc2ccc(C(=O)N3CCN(c4ccccn4)CC3)o2)cc1,-2.6,
O=C(Nc1cnn(Cc2ccccc2)c1)c1nc2ncccn2n1,-1.86,
Cc1ccc(N2CCN(C(=O)CCc3nc4ccccc4[nH]3)CC2)c(C)c1,3.5,
COc1ccc(CN(Cc2cc3cc(C)ccc3[nH]c2=O)C(=O)N(C)C)cc1,0.163,
